Among all 69,000 compounds or so, about 950 (1.4%) showed an effect of 50% or more. This is one part of a sample in which strong results are shown more often than they occur.
These compounds were tested on Mycobacterium tuberculosis (assay: Cornell M. t heat shock assay; also: in the data most compounds retested in dose-response had high values).
Format: functional, organism-based
Parameters: dose or concentration left out as unconfirmed

SMILES	Percent Effect [%]
CN(C)CCN1CCC2(CCN(C(=O)c3cccc(F)c3)CC2)C1=O.O=C(O)C(F)(F)F	-26.99
CN1CCc2nc(C3CCCCN3Cc3ccccc3Cl)ncc2C1 (stereo not drawn)	-4.117
CCc1cc(=O)[nH]c(SCc2ccccn2)n1	70.99
Cn1cc(CNC2CCCOc3c2ccc2ccccc32)cn1 (stereo not drawn)	11.28
COCc1nc(-c2ccnc(N3CCNCC3)n2)no1.Cl.Cl	24.05
COc1cc(-c2ccc(F)c3c2OC(CN)C3)cc(OC)c1OC (stereo not drawn)	-5.435
NC(=O)N1CC[C@H](O)[C@@H]1Cc1cccnc1.O=C(O)C(F)(F)F	-3.918
Cc1cc(-n2cnnn2)n2ncnc2n1	-4.919
Br.O=C(CN(C1=NCCCC1)c1ccccc1)c1ccc(OC(F)F)cc1	95.91
Cc1cnn(CC(C)NCc2csc(-c3ccsc3)n2)c1 (stereo not drawn)	27.16
Cc1nnc(N2CC[C@H]3C[C@H](C(=O)N4CCOCC4)O[C@H]3C2)s1.O=C(O)C(F)(F)F	5.897
CN(C)S(=O)(=O)NCc1cccnc1Oc1ccccc1F	7.179
COc1cccc([C@@H]2N[C@H](c3nccs3)Cc3ccsc32)c1OC	50.14
Cc1ccc(Oc2c(F)cccc2OC[C@@H](N)CC(C)C)cc1	104.6
CN1CC[C@@H]2OC[C@H](C(=O)N(C)Cc3ccccn3)C[C@@H]2C1.O=C(O)C(F)(F)F.O=C(O)C(F)(F)F	42.17
CC(=O)N1CCC(=O)N(C2CCCC2)Cc2ccccc21	18.8
O=C(O)C1(Oc2ccc(Cl)cc2)CCN(C2CCOCC2)CC1	51.75
CN(C)C(=O)CC1CC2(CCN(Cc3ccsc3)CC2)c2ccccc21.O=C(O)C(F)(F)F (stereo not drawn)	-34.9
Cc1nc(C)n(CC2CCCN2Cc2cn3ccccc3n2)n1 (stereo not drawn)	-6.655
Cc1ccnc(N2CCCC(c3noc(C(C)C)n3)C2)n1 (stereo not drawn)	12.21
CCn1nc(C)c(-c2cncn2Cc2ccccc2CN(C)C)c1C.Cl	2.066
CO[C@@H]1CC[C@H]2[C@H]1OCCN2Cc1ccc(F)cc1.O=C(O)C(F)(F)F	-14.29
CCCn1cnnc1CNC(=O)C1COc2cc(OC)ccc2C1 (stereo not drawn)	-11.02
CC(NC(=O)c1cccc(CN2CCN(C)CC2)c1)c1ccccn1 (stereo not drawn)	-15.12

SMILES	Percent Effect [%]
CC(C)N(C)Cc1cncc2c1CCN(CC1CC1)C2.Cl.Cl.Cl	9.593
O=C(Cc1ccsc1)N1CCC(n2nc(-c3ccco3)ccc2=O)CC1	50.48
O=C(O)C(F)(F)F.O=C(O)C(F)(F)F.O=C(c1cccnc1)N1CCC2(CC1)COC(COc1ccccn1)C2 (stereo not drawn)	-16.52
CCN(CC(=O)NC(C)C)C(=O)c1ccc(-c2ccsc2)nc1C	-31.64
O=C1C[C@H]2CC[C@@H](CN1)N2C(=O)CCc1ccccc1	16.33
Cc1c(C2N3C[C@]4(C(C)C)CN2C[C@](C(C)C)(C3)C4=O)[nH]c(=O)[nH]c1=O (stereo partly drawn)	1.038
O=C(NCC(O)c1ccc(F)c(F)c1)c1ccccc1F (stereo not drawn)	-2.812
Fc1ccc(-c2n[nH]cc2CNCCn2cccn2)cc1	11.69
Cc1nn(C(C)C)c(C)c1NC(=O)c1ccccc1	-7.424
OCC1N(Cc2ccc(F)cc2)[C@H]2CC[C@]1(O)CC2 (stereo partly drawn)	36.63
Fc1cccc(CN2CCC(c3n[nH]c4ncccc34)CC2)c1F	-15.12
CCc1ccc(CN(CCN(C)C)Cc2ccc(C)s2)nc1	88.98
Cc1csc(NC(=O)c2cnc(C3CCNCC3)cn2)n1.Cl	-24.76
Cc1ccccc1OCC1CCCN(c2cc(N)nc(N)n2)C1 (stereo not drawn)	94.51
Cc1cc(C(=O)NC2CCN(CC(N)=O)CC2)nn1C(C)(C)C	61.29
COCCC(=O)N1CCCC2(CCCN2Cc2ccccc2F)C1.O=C(O)C(F)(F)F (stereo not drawn)	-33.92
COCCN1CCC2(CC1)CC(NC(=O)COC)c1ccccc1O2.O=C(O)C(F)(F)F (stereo not drawn)	-4.974
O=C(O)C(F)(F)F.O=S(=O)(c1cccs1)N1CCCC2(COCCN(c3cccnc3)C2)C1 (stereo not drawn)	1.74
CN(C)C(=O)N1CCC2(CC1)CN(Cc1ccccn1)C(=O)CO2.O=C(O)C(F)(F)F	-0.5573
Clc1ccc(Cc2nc(CNCCn3cccn3)cs2)cc1	102.1
C[C@@H]1CN(Cc2cc(C3CCCCC3)no2)CC[C@@]1(O)C1CC1	-30.44
O=C(c1cc(COc2ccc3c(c2)OCO3)[nH]n1)N1CCOCC1	27.44
Cc1noc(C)c1CN1CCO[C@H]2CN(C(=O)C3CCOCC3)C[C@H]21.O=C(O)C(F)(F)F	-18.06
CC(=O)Nc1nc(C(=O)NCc2ccc(N3CCCC3)nc2)cs1	-13.06

SMILES	Percent Effect [%]
COc1ccc(Cl)cc1CNCCCn1ccnc1	13.48
O=C(NC1CCC1)[C@H]1C[C@@H]2CN(CC3CC3)C[C@H]1O2.O=C(O)C(F)(F)F	18.28
Cn1cc(C2CCCN2CCc2nc3ccccc3c(=O)[nH]2)cn1 (stereo not drawn)	2.636
CCc1[nH]c2c(CNc3nc(C)cc(NC)n3)cc(C)cc2c1C	100.6
Oc1ccccc1N1CCN(c2ncnc3sc4c(c23)CCNC4)CC1	-21.81
CCc1cc(NCCN2CCNC2=O)n2nc(C)c(C)c2n1	-8.001
CCO[C@H]1COC[C@@H]1NC(=O)c1c[nH]nc1C1CCCCC1	-8.48
CN(C)c1ccccc1CN1CCC(N2CCCC2=O)CC1	-7.548
COCC(=O)NC(C)Cc1ccc(Br)cc1 (stereo not drawn)	38.61
COCCN1CCc2c(CNC(=O)c3nccn3C)cncc2C1.Cl.Cl.Cl	7.945
Br.Cc1cccc(N(CC(=O)c2ccccc2)C2=NCCCCC2)c1	15.52
Cc1nc(Nc2cnccn2)cc(C2CCCN2)n1.Cl (stereo not drawn)	-30.38
Cc1ccc(O)c(CN(CCCn2ccnc2)Cc2ccc(C)s2)c1.O=C(O)CC(O)(CC(=O)O)C(=O)O	105.6
CCc1c(C)nc(SCc2ccccn2)[nH]c1=O	33.29
CCCc1nc(N2CCCN3CCC[C@H]3C2)c2cnn(C)c2n1	-9.904
O[C@@H]1CN(c2cnc3ccccc3n2)CC[C@H]1c1ccc2c(c1)OCO2	107.1
Cc1cnn(CC2CCCN2Cc2ncc(-c3ccccc3)o2)c1 (stereo not drawn)	61.17
Cc1ccc(CN(CCCO)Cc2nc3ccccc3[nH]2)s1	-17.57
Cc1nc(NCc2cccc(F)c2)cc(C2CCNCC2)n1.Cl	-3.606
CS(=O)(=O)NCC1CCCCN1Cc1ccccc1C#N (stereo not drawn)	-5.634
CN(C)C(c1ccccn1)[C@H]1CC[C@H](CNC(=O)CC2CCCC2)CC1 (stereo partly drawn)	-9.462
CNS(=O)(=O)c1cccc(S(=O)(=O)Nc2ncc(C)s2)c1	68.64
Cc1cc(C(=O)N2CCN(c3nc4c(C)cccc4s3)CC2)no1	96.55
CN1CCOCC2(CCCN(C(=O)Cc3ccncc3)C2)C1.O=C(O)C(F)(F)F (stereo not drawn)	-28.6

SMILES	Percent Effect [%]
Cc1nc(CN2CCc3ncnc(C)c3CC2)cs1.O=C(O)C(F)(F)F	2.444
O=C(c1cc(COc2ccc3c(c2)OCO3)[nH]n1)N1CCCC1	27.84
CN1CCN(CC2CN(CC3CC3)Cc3nccn3C2)CC1.O=C(O)C(F)(F)F.O=C(O)C(F)(F)F.O=C(O)C(F)(F)F (stereo not drawn)	-11.65
O=C(O)C(F)(F)F.O=C(O)C(F)(F)F.c1cncc(N2CCCC3(CN(Cc4cccs4)CCO3)C2)c1 (stereo not drawn)	-18.25
Cn1cc(C2CC(=O)NC23CCN(Cc2ccncc2)CC3)cn1.O=C(O)C(F)(F)F.O=C(O)C(F)(F)F (stereo not drawn)	-12.84
COCCN1CCC2(CC1)CC(NC(=O)CN(C)C)c1ccccc1O2.O=C(O)C(F)(F)F.O=C(O)C(F)(F)F (stereo not drawn)	-9.867
CN(C)CCN1C(=O)C2(CCN(CC3CC3)CC2)c2ccccc21.O=C(O)C(F)(F)F.O=C(O)C(F)(F)F	2.693
CC(Cn1cccn1)NC(=O)Nc1ccc(F)cc1 (stereo not drawn)	97.32
Cc1ccc(Oc2cc(F)ccc2O[C@@H]2CCC[C@@H](N)[C@H]2O)cc1	103.2
CCO[C@@H]1CC[C@H]2[C@H]1OCCN2CC1CCOCC1.O=C(O)C(F)(F)F	-50.97
COCCN1CCC2(COCCN(Cc3ccc4c(c3)OCO4)C2)C1.O=C(O)C(F)(F)F.O=C(O)C(F)(F)F (stereo not drawn)	-9.9
CCN1CCC(CC(=O)NCC(O)c2ccc3ccccc3c2)CC1 (stereo not drawn)	13.11
CC(=O)N1CCC2(CCCN2Cc2cnn(C)c2)CC1.O=C(O)C(F)(F)F	-13.44
O=C(O)CCCC(=O)N1CCC(c2noc3cc(F)ccc23)CC1	20.09
CS(=O)(=O)N1CCN(c2ccnc(N3CCCCC3)n2)CC1	54.19
O=C(NCc1cnc2n1CCN(CC1CC1)C2)C1CC1.O=C(O)C(F)(F)F	-32.01
COc1ccc(CN(C)c2ccc(-c3nccn3C)nn2)cc1OC	6.196
CNCC(=O)N1CCCC(c2nccnc2Oc2cccc(F)c2)C1.Cl (stereo not drawn)	-3.012
CCN(CC)S(=O)(=O)N1CCc2nc(C3CCNCC3)ncc2C1.Cl	-7.475
Cc1cccc(CN2C(=O)C[C@H]3[C@@H]2CCN3Cc2ccco2)n1.O=C(O)C(F)(F)F.O=C(O)C(F)(F)F	-4.137
O=C(O)C(F)(F)F.O=C(O)C(F)(F)F.c1cc(CN2CCO[C@H]3[C@H](OCC4CCCC4)CC[C@@H]32)ccn1	3.983
